TDP1 block: qHTS Assay for Inhibitors of Tyrosyl-DNA Phosphodiesterase (TDP1); recombinant TDP1, AlphaScreen DNA substrate cleavage; 350,000 tested, 0.28% active; Potency, µM (series often up to 130 µM), inactives show at the top dose activity change, negative = inhibition, hits mostly inhibitors; AID 485290, 2010; active = well fitted curve in the direction sought with a large enough effect; inconclusive = small, poorly fitted or top-dose-only effect, or another doubt; inactive = no such curve, though single readings can be large; an effect the other way counts as inactive or inconclusive; also: % is scaled to controls: 0 for no effect and ±100 for the full control effect; nearly all actives have a fitted effect of over 40% in size
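AlphaScreen read-out: signal falls as enzyme removes the 3' tyrosine-FITC from a 5'-biotinylated DNA oligo (15 nM, 5 min, RT). Enzyme was E. coli-made recombinant Tdp1 at 1 nM, exposed to compound for 15 min beforehand; beads 10 ug/ml, 10 min.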
Rango release inh: qHTS Assay for Inhibitors of RanGTP induced Rango (Ran-regulated importin-beta cargo) - Importin beta complex dissociation; Potency, µM (doses to about 46.1 µM), for the others: at the highest dose activity change, negative = inhibition; Snurportin-1 (Homo sapiens) + GTP-binding nuclear protein Ran (Homo sapiens) + Importin …; 340,000 tested, 0.071% active; AID 540253, 2011; Biochemical FRET Rango-importin beta, RanGTP-induced dissociation; also: % of control where 0% means no effect; nearly all actives have a fitted effect of over 45% in size
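Two FRET readings bracket the reaction: one 5 min after compound meets Rango–importin beta, another 45 min after RanGTP-RCC1 (0.6 uM Ran, 0.2 uM RCC1, 2 mM GTP) is added. Only the second defines inhibition.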
PTAP TSG101 blk: qHTS Assay for Iinhibitors of HIV-1 Budding by Blocking the Interaction of PTAP/TSG101 | Tumor susceptibility gene 101 protein (Homo sapiens), Q99816 | Fluorescence polarization, FITC-PTAP peptide / Tsg101 binding | Potency, µM (titrated, usually from 115 µM), without a hit: at the top dose activity change, negative = inhibition, most hits filed as inhibitors | 340,000 tested, under 10 active | AID 493005, 2010; active = well fitted inhibition curve with a large enough effect in the main read-out, with a control signal flat, not every such curve was filed as active; inconclusive = small, poorly fitted or top-dose-only effect, or effect the other way, or a change in a side signal; inactive = no such curve, though single readings can be large or run the other way; also: % of control where 0% means no effect
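Tsg101 binding domain (10 uM final) was mixed with compound and a FITC-labeled PTAP peptide (50 nM final) in HEPES pH 7.5 buffer with NaCl, Tween 20, EDTA and TCEP; fluorescence polarization was read after 20 min at r.t.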
Rango-impB inh: qHTS Assay for Inhibitors of Rango (Ran-regulated importin-beta cargo) - Importin beta complex formation. Potency, µM (top dose mostly 92.2 µM), for the others: top-dose inhibition of complex formation. Rango CFP/YFP FRET sensor + importin beta, 45 min. Importin subunit beta-1 (Homo sapiens), Q14974. 340,000 tested, 0.031% active;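 also: 0% = DMSO wells and 100% = buffer wells lacking importin beta; nearly all actives have a fitted effect of over 15% in size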
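FRET biosensor Rango (snurportin 1 IBB between N-terminal EYFP and C-terminal Cerulean), 50 nM in PBS/1 mM DTT/0.02% Tween-20/0.1% BSA, preincubated 5 min RT with compound; 0.125 microM importin beta added, 45 min RT, CFP/YFP FRET ratio read.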
ClpP mod: qHTS Assay for Activators of ClpP | ATP-dependent Clp protease proteolytic subunit (Bacillus subtilis (strain 168)), P80244 | purified B. subtilis ClpP, FRET peptide cleavage, 20 min | Potency, µM (series often up to 57.5 µM), inactives show top-dose activity change, negative = active | 340,000 tested, 1.9% active | AID 651965, 2013; active = well fitted falling curve with a large enough effect; inconclusive = small, poorly fitted or top-dose-only effect; inactive = no such curve, though single readings can be large or run the other way; also: the source files actives as falling curves though it sought activators and does not explain the sign; nearly all actives have a fitted effect of over 65% in size
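FRET quenching reversal measured ClpP activation: 10 microg/mL B. subtilis ClpP at pH 8 with the FRET-FV decapeptide, read at 430 nm after 320 nm excitation. The 20-min minus 0-min signal was scaled between DMSO/no-enzyme wells and ADEP (5.8 microM final).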
ALOX12 inh: Primary qHTS assay for inhibitors of human arachidonate 12S-lipoxygenase (ALOX12): Round 2 | Potency, µM (top dose mostly 108 µM), for the others: at the top dose activity change, negative = inhibition, hits mostly inhibitors | Polyunsaturated fatty acid lipoxygenase ALOX12 (Homo sapiens), P18054 | purified 12hLO, xylenol orange hydroperoxide absorbance | 580,000 tested, 1.1% active; active = well fitted curve in the direction sought with a large enough effect; inconclusive = small, poorly fitted or top-dose-only effect, or another doubt; inactive = no such curve, though single readings can be large; an effect the other way counts as inactive or inconclusive; also: % is scaled to controls: 0 for no effect and ±100 for the full control effect
Target sequence (P18054 whole entry, looked up): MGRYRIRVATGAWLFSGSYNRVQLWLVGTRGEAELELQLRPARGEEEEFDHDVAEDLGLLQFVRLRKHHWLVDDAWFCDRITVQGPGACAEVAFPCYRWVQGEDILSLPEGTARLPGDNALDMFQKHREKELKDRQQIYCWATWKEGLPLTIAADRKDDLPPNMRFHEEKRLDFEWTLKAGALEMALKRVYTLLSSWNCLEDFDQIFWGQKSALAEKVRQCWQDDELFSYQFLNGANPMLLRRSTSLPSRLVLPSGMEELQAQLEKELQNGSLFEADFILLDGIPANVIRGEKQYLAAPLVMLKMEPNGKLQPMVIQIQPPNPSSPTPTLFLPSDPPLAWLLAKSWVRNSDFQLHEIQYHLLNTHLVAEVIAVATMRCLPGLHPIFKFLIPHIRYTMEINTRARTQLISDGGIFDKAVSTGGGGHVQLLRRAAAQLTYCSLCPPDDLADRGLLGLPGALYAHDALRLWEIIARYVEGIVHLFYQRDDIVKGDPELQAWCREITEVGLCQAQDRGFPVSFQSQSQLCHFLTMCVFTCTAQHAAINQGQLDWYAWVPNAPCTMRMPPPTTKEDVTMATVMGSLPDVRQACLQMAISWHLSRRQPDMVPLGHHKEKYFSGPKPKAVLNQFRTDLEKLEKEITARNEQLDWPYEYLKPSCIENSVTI
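Purified human 12hLO (150 nM final) in 25 mM Hepes, 0.01% Triton X-100, pH 7.0 was preincubated 15 min at room temperature with compound. Then 40 uM arachidonic acid was added, 30 min. Hydroperoxide was read by Fe-XO absorbance ratio 573/405 nm.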
Starred values were filed as active, the others as inactive; u = inconclusive; x = no result shown; ! = not confirmed by another sample; [ ] = another dose, or the depositor's remark. Sampled rows, rich in hits. Any-hit rate of the full collection: about 2.4%. Unless noted, calls follow the shape of the full dose curve. Potency is read from the fitted curve at half-maximal effect.

SMILES | TDP1 block | Rango release inh | PTAP TSG101 blk | Rango-impB inh | ClpP mod | ALOX12 inh
COc1ccccc1-c1cc(C(F)(F)F)n2ncc(S(=O)(=O)c3ccccc3)c2n1 | -6% | -18% | -3% | u | 28µM* | 0%
O=C(O)C(=O)/C(=C\c1ccc(Cl)cc1)c1ccc2ccccc2n1 | 4% | u | -13% | -2% | x | u
COc1ccccc1CC(=O)Nc1ccc(-c2nnc(-c3ccco3)o2)cc1 | 3% | -3% | -2% | 1% | u | 8%
CN(C)c1ccc(C(N)=S)cc1 | x | x | x | x | x | 16µM*
CC(C)COc1ccc(C(=O)Nc2ccc(S(=O)(=O)Nc3ncccn3)cc2)cc1 | 3%[2.28 µM] | x | x | x | -1% | -11%
COc1ccc(/C=C(/C#N)C(=O)Nc2cc(C)ccc2C)cc1C(=O)O | 2% | 0% | -3% | -1% | 25µM* | 356%
CN(C)/C=C/C(=O)c1ccc(Oc2ccccc2)cc1 | 3% | -15% | -1% | u | x | 5µM*
CCOc1nc(-c2ccncc2)nc2ccccc12 | 3%[56.1 µM] | 3% | -8% | 1% | 0% | -5%
Cc1ccc(-c2[nH]c(-c3ccccc3)nc2SCC(=O)NCC2CCCO2)cc1 (stereo unspecified) | -4%[12.3 µM] | 0% | 0% | -1% | 28µM*! | -25%
COc1ccc(-c2nnc(-c3ccc(N)cc3)o2)cc1 | 5% | 0% | -5% | 0% | 28µM* | -15%
Cc1c(C#N)c(O)[nH]c(=O)c1N=Nc1ccc(S(N)(=O)=O)cc1 | x | 16% | -5% | -2% | x | 40µM*
O=C(Nc1ccc(-c2nnc(-c3ccco3)o2)cc1)C(c1ccccc1)c1ccccc1 | 6% | 1% | -2% | -1% | 28µM* | 32%
O=c1c(-c2ccccc2)coc2c(CN3CCCC3)c(O)ccc12 | 0% | 2% | -4% | 0% | 28µM* | 2%
O=C([C@H]1C[C@H](Oc2cccnc2)CN1C(=O)Cc1ccccc1)N1CCOCC1 | x | x | x | x | x | 23%
S=C(NCc1ccc(Cl)cc1)Nc1ccccc1 | 0% | 36% | 0% | 0% | x | u
CCOc1ccc(CC(=O)N2CCC(Oc3ncccc3C(=O)N3CCCCC3)C2)cc1 (stereo unspecified) | x | x | x | x | x | 29%
CCCN(C)c1nccnc1OC1CCN(C(=O)c2ccn[nH]2)C1 (stereo unspecified) | x | x | x | x | x | 53%
COc1ccc(/C=C(/C#N)C(=O)Nc2ccccc2C(=O)O)cc1OC | x | x | x | x | x | 1%
O=C1C(=O)N(CCCO)C(c2ccc(Br)cc2)/C1=C(\O)c1ccc(Br)cc1 (stereo unspecified) | x | -3% | -9% | -1% | 2% | 35µM*
CCOc1ccc(-c2n[nH]c(=S)n2Cc2ccccc2)cc1 | 5% | 2% | -1% | 0% | -19% | u
CCOC(=O)c1c(NC(=O)C2=C(C)NC(=S)NC2c2ccccc2C(F)(F)F)sc(C)c1C (stereo unspecified) | 0% | -2% | 0% | -5% | u | 25µM*
CCCc1cc(N2CCCC2)n2nc(C)c(-c3ccccc3)c2n1 | -3% | -7% | -2% | -1% | 32µM* | 4%
Cc1ccccc1C(=O)NC(=S)NCCc1ccccc1 | 2% | -10% | 1% | 4% | 1% | 28µM*
N#Cc1ccc(-c2ccc3c(c2)OCO3)nc1SCC(=O)OCc1ccccc1 | -12% | u | 10% | u | 2.5µM* | -2%
CC(C)NC(=O)N1CCC2(CC1)C(=O)N(C)c1ccccc12 | x | x | x | x | x | -1%
SMILES | TDP1 block | Rango release inh | PTAP TSG101 blk | Rango-impB inh | ClpP mod | ALOX12 inh
COc1ccc(NC(=O)NN(C(=O)c2ccccc2)C(C)(C)C)cc1 | 7% | -10% | -1% | 0% | 25µM* | -14%
CCOc1ccc(C(=O)N(Cc2ccc(OC)cc2)Cc2cc3cc(OC)ccc3[nH]c2=O)cc1 | -5% | -8% | -18% | 1% | 32µM* | -14%
COc1cc(OC)c2c(c1)OC(=O)CC2c1ccc2c(c1)OCO2 (stereo unspecified) | 0%[56.1 µM] | -1% | 0% | -1% | -14% | u
O=C(NCCc1ccccc1)C1CCN(Cc2cc3ccccc3n2Cc2ccccc2)CC1 | 3% | x | x | x | u | -27%
Cc1cccc(C)c1OCc1n[nH]c(=S)o1 | 1% | -10% | 1% | -2% | -4% | 45µM*
Cc1ccc(-c2cc(-c3n[nH]c(=S)o3)c3ccccc3n2)cc1 | 3% | 9% | 0% | 3% | 20% | 2.2µM*
COc1cc(Cl)ccc1-c1cccc(COc2cnc3c(ccn3CC(=O)O)c2)c1 | x | x | x | x | x | 63µM*
Cc1cc(Cl)ccc1NC(=S)NCc1cccs1 | 7% | -1% | -5% | -1% | 0% | u
CC(C)(C)c1ccc(C(=O)N/N=C2\C3CN4CCN(C3)CC2(c2ccccc2)C4)cc1 | 0% | -9% | -1% | 1% | 22µM* | 24%
Cc1cccc(C)c1Nc1nnc(SCc2nc3ccccc3s2)s1 | 4% | -13% | -6% | u | 14µM* | 3%
CCCCOc1ncnc2c1[nH]c1ccccc12 | 8% | -25% | 2% | u | 18µM* | 35%
Cc1ccc(CN[C@@H]2CO[C@H](CNS(=O)(=O)c3ccc(C)cc3)[C@H]2O)cc1 | x | x | x | x | x | 28µM*
N#Cc1c(OCC(=O)N2CCCC2)nc(-c2ccco2)c2c1CCC2 | x | x | x | x | x | -4%
Cc1ccc(Cn2c(C3CCN(C(=O)c4cccc(C)c4)CC3)n[nH]c2=O)cc1 | x | x | x | x | x | -1%
O=C(Nc1cccc(NC(=S)NC(=O)c2cccs2)c1)c1ccccc1 | 5% | -6% | -3% | -3% | -4% | -14%
C=CCNC(=O)C[C@@H]1CCN(S(=O)(=O)c2ccc(OC)cc2)C[C@@H]1CC | x | x | x | x | x | 22%[176 µM]
CCOc1cc(/C=C2/NC(=O)NC2=O)ccc1OCC(=O)O | x | x | x | x | x | 1%
Cn1c(-c2cccc(Br)c2)cnc1NCc1cccc(F)c1 | 6% | x | x | x | 1% | 11µM*
O=C(CSc1cccc2cccnc12)Nc1cc(C(=O)O)cc(C(=O)O)c1 | 3% | 20% | -10% | 6% | x | 25µM*
CCOC(=O)N1CCN(C(=O)c2cn(C)c(=O)c3c2c2ccccc2n3C)CC1 | 3% | -2% | -7% | -8% | 14µM* | 7%
